Source: PubChem (National Center for Advancing Translational Sciences (NCATS))
Pf growth 96h – inhibits malaria parasite growth, 96 h; P. falciparum luciferase reporter growth, 96 h; Potency, µM (doses to about 28.7 µM), without a hit: at the top dose activity change, negative = inhibition, usual class: inhibitors; actives 6.9% (n = 320,000); AID 504834; note: potency is the fitted concentration of half-maximal effect; % is set by controls: 0 for no effect and ±100 for the full control effect
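Erythrocytes infected with luciferase-expressing P. falciparum were dispensed at 2% hematocrit and 0.05% parasitemia (final), then incubated with compounds 96 hours at 37 C in 5% CO2. Luminescence after detection reagent addition reported growth.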
Shiga inhibitor – blocks Shiga toxin action in Vero cells. AID 2315. Vero cells, Shiga toxin protein synthesis inhibition reporter. actives 9.2% (n = 290,000). inhibition, % at 38.7 µM; in the data active = inhibition mostly above about 28%, no sharp cut-off; inactive = mostly below about 43%; note: 0% is about no effect
Cycloheximide cs – counter-screen hit for Shiga toxin inhibitors, cycloheximide | cell reporter, cycloheximide protein synthesis inhibition counterscreen | max response, % | actives 12% (n = 300,000); in the data active = max response mostly above about 13%, no sharp cut-off; inactive = mostly below about 14%; note: read at 38.3 µM for the half of the compounds with a filed dose; 0% is about no effect
Pf growth 48h – P. falciparum growth inhibition at 48 hours (one generation). P. falciparum luciferase growth in erythrocytes, 48 h. Potency, µM (doses to about 28.7 µM), for the others: top-dose activity change, negative = inhibition, hits mostly inhibitors. actives 5.9% (n = 310,000). AID 504832; note: potency is the fitted concentration of half-maximal effect; % is set by controls: 0 for no effect and ±100 for the full control effect
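Growth was read as firefly luciferase luminescence after a 48 h, 37 C, 5% CO2 exposure of compounds to reporter-bearing P. falciparum cultures (0.1% parasitemia, 2% hematocrit final) in Albumax-supplemented RPMI 1640.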
HCMV inh – inhibitors of human cytomegalovirus | HFF cells, HCMV-luciferase reporter, 72 h; stronger effect = lower value | activity change, negative = inhibition, % at 57.5 µM | actives 4.5% (n = 410,000); in the data active = activity change below about -60%; inconclusive = no clear call, values can overlap the other calls; inactive = above about -39%; note: % is set by controls: 0 for no effect and ±100 for the full control effect
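Inhibition of viral replication was scored as loss of reporter luminescence in HFFs infected with HCMV-luciferase (MOI 1 PFU/cell) for 72 h; compounds tested at 2 doses, normalized to buffer and Salinomycin controls.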
HCV inhibitor – HCV inhibition. Huh7.5.1 HCVcc-Cre infection, luciferase reporter, 44 h. Potency, µM (highest dose often 41.8 µM), for the others: at the highest dose activity change, negative = inhibition, most hits filed as inhibitors. actives 3.4% (n = 340,000); note: potency is the fitted concentration of half-maximal effect; % is set by controls: 0 for no effect and ±100 for the full control effect
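Whole-lifecycle infectious HCVcc-Cre system; cells 1,000/well, compound then virus (~0.5 moi) added 4 h after plating, 44 h culture. Luciferase read 15 sec following 15 min substrate incubation, room temp.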
* = called active by the depositor; ? = inconclusive; / = no result shown; [ ] = another dose, or the depositor's remark. The list is not random: actives were taken first. Their share in the collection is about 21%. Unless noted, calls come from the whole dose curve; as a rule, active = well fitted inhibition curve with a large enough effect; inconclusive = small, poorly fitted or top-dose-only effect, or another doubt; inactive = no such curve, though single readings can be large or run the other way.

SMILES	Pf growth 96h	Shiga inhibitor	Cycloheximide cs	Pf growth 48h	HCMV inh	HCV inhibitor
COc1ccc(N(CC2CO2)S(=O)(=O)c2ccccc2)cc1 (centres undefined)	-20%	-15	10	6%	-62*	10%
O=C(NCCCn1ccnc1)c1ccc(Br)cc1	0%	-6	-5	11%	1	28%
CCOC(=O)c1ccc(NC(=S)N2CCN(CCO)CC2)cc1	15%	-4	6	-3%	38	1%
Cc1ccc2nc(NC(=O)C3CCCN(S(=O)(=O)c4cccnc4)C3)sc2c1 (centres undefined)	8%	-24	1	13µM*	-39	?
CCn1ccnc1CNC(=O)C1CCC(=O)N(Cc2ccccc2F)C1 (centres undefined)	12µM*	-4	-1	-1%	-33	-5%
CC(Oc1ccc2c(c1)c1ccnc3c4ccccc4c(=O)n2c13)C(=O)NCCN1CCOCC1 (centres undefined)	4.1µM*	-11	-4	4.7µM*	-90*	11µM*
COc1cccc(-c2cc(C(=O)NCCCn3ccnc3)no2)c1	?	103*	23*	79%	5	6%
COC(=O)c1ccccc1NC(=O)c1cn2c3c(ccc(Cl)c3c1=O)OC(C)C2 (centres undefined)	/	/	/	/	0	/
Cc1c(NC(=O)CSc2nnc3c4ccccc4n(CCc4ccccc4)c3n2)c(=O)n(-c2ccccc2)n1C	51%	-26	-1	-8%	-85*	?
C[C@@]1([C@@H](NC(=O)c2cccs2)c2ccc(-c3ccccc3)cc2)C[C@H]1C1CCCCC1	2.6µM*	-7	1	1.9µM*	2	8%[8.37 µM]
Cc1cc(O)c(-c2cc(O)c(C)cc2O)cc1O	-15%	11	10*	?	33	?
Cc1cc(Br)c2c(c1)/C(=C/C(=O)c1cccs1)C(=O)N2	?	4	-4	-25%	-6	?
Cc1cccc(N2CCN(C(=O)C3CCN(c4nnc(-n5cccc5)s4)CC3)CC2C)c1 (centres undefined)	?	-5	5	13µM*	-5	?
COc1ccc(-c2nc(CN3CCN(C(=O)c4ccco4)CC3)c(C)o2)c(OC)c1C	53%	13	-2	7.4µM*	-6	-23%
CCOc1ccccc1OCCCC(=O)N(C)CC(=O)Nc1cc(C)ccc1C	-16%	31	-1	-3%	-70*	-10%
CN(C)c1ccc(C(CNC(=O)COc2ccccc2)N2CCOCC2)cc1 (centres undefined)	/	/	/	/	-26	/
Cc1ccc(Cn2cc(C(=O)c3ccc4c(c3)OCO4)c(=O)c3cc(C)ccc32)cc1	/	/	/	/	-26	/
COC1=C/C(=C/c2c(N)n3nc(-c4ccc(C)cc4)sc3nc2=O)C=CC1=O	15%	76*	54*	19%	-4	8%
COc1cc(/C=C/C(=O)O)cc(S(=O)(=O)Nc2cc(S(=O)(=O)N3CCCCC3)ccc2Cl)c1OC	/	/	/	/	1	/
Cc1noc(C)c1NC(=O)Nc1cccc2c1O[C@@H](CN(C)C(=O)Nc1ccc3c(c1)OCO3)[C@@H](C)CN([C@H](C)CO)C2=O	/	/	/	/	99	11%
O=C(O)c1ccc(Cl)c(NC(=O)C2CCN(S(=O)(=O)c3cccs3)CC2)c1	/	/	/	/	-36	/
O=C(Cn1cc(F)c(=O)[nH]c1=O)NCCO	0%	2	6	9%	?	16%
COc1ccc(C(=O)Nc2ccc3ccccc3c2)cc1	1%	-24	7	0%	0	-11%
CCCOP(=O)(c1ccccc1)c1ccccc1	15%	-8	-4	-19%	77	-11%
COC(=O)[C@]12C[C@H](CC(=O)N3CCOCC3)C(=O)N(Cc3ccc4c(c3)OCO4)C1=C[C@H](C(C)(C)C)O[C@@H]2C	/	/	/	/	38	/
O=C(Nc1ncccc1O)c1cccc(S(=O)(=O)NCc2ccccc2)c1	-15%	/	/	10%	-38	14%
COc1cc(C(=O)Nc2ccc3ccccc3c2)cc(OC)c1OC	1.7µM*	26	14*	5.2µM*	47	?
